# uPA generation – cell surface uPA generation inhibition | Potency, µM (top dose mostly 38.3 µM), for the others: top-dose activity change, negative = inhibition, most hits filed as inhibitors | cell surface uPA generation assay, qHTS | actives 0.31% (n = 330,000); active = well fitted inhibition curve with a large enough effect; inconclusive = small, poorly fitted or top-dose-only effect; inactive = no such curve, though single readings can be large or run the other way; tested in mouse RAW 264.7 cells; note: potency is the fitted concentration of half-maximal effect; nearly all actives have a fitted effect of over 55% in size
# IL1B secr inh – inhibitors of inflammasome signaling (IL-1 beta secretion). activity change, % at 57.5 µM. THP-1 LPS/ATP IL-1B secretion, AlphaLISA, 16 h; hits give low values. actives 4.7% (n = 360,000); in the data active = activity change below about -50%; inconclusive = mostly about -30% to -49%
#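 Secreted IL-1B measured by AlphaLISA bead assay after 16 h compound exposure of THP-1 cells; compounds (final up to 57.5 uM) added 1 h before LPS (250 ng/mL) and ATP (1.25 mM) stimulation; lower signal means less secretion.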
# DT40 TDP1 no CPT – qHTS for Inhibitors of human tyrosyl-DNA phosphodiesterase 1 (TDP1): qHTS in cells in absence of CPT; DT40 Tdp1-/- hTDP1 cells, no CPT, ATP luminescence, 48 h; Potency, µM (series often up to 46.2 µM), for inactives: top-dose activity change, negative = growth inhibition, hits mostly inhibitors; actives 15% (n = 420,000); AID 686978, 2013; note: potency is the fitted concentration of half-maximal effect; nearly all actives have a fitted effect of over 55% in size
#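 Camptothecin absent (DMSO only). Human TDP1-complemented DT40 knockout cells, 400 cells/well, 37 °C for minimum 48 hr; ATP measured via CellTiter-Glo, 30 min dark incubation, luminescence.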
# HT1080-NT tox – kills 2HG-producing HT-1080-NT fibrosarcoma cells | HT-1080-NT fibrosarcoma viability, CellTiter-Glo ATP luminescence, 48 h | Potency, µM (highest dose often 46.1 µM), for the others: top-dose activity, negative = less viability, hits mostly cytotoxic | actives 1.6% (n = 360,000) | AID 686970;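 note: NT is the 2HG producing partner of a matched IDH1 knockdown line; potency is the fitted concentration of half-maximal effect; 0% = DMSO-treated cells and -100% = media-only wells without cells; nearly all actives have a fitted effect of over 55% in size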
#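 A 48-hour cytotoxicity screen used HT-1080-NT cells plated 2 hours before compound delivery. ATP-based CellTiter-Glo luminescence measured viability, normalized to DMSO and no-cell controls.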
# HT1080 IDH1KD tx – kills HT-1080 cells with IDH1 knockdown | Potency, µM (series often up to 46.1 µM), inactives show at the top dose activity, negative = toxicity, usual class: cytotoxic | HT-1080 IDH1 knockdown viability, ATP luminescence, 48 h | actives 2% (n = 360,000);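 note: potency is the fitted concentration of half-maximal effect; 0% = DMSO wells and -100% = cell-free medium wells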
#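 CellTiter-Glo luminescence after 48 h compound exposure at 37 degrees C of IDH1-knockdown HT-1080 cells in 5% FBS RPMI. %Activity scaled between DMSO wells and cell-free media wells, with curves fitted and assigned curve classes.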
# TDP1 cell CPT – growth inhibition of DT40 Tdp1-/-;hTDP1 cells with camptothecin (screen for TDP1 inhibitors). actives 12% (n = 420,000). chicken DT40 Tdp1-/-;hTDP1 cells + 20 nM CPT, ATP luminescence, 48 h. Potency, µM (highest dose often 46.2 µM), without a hit: top-dose activity change, negative = growth inhibition, hits mostly inhibitors; note: potency is the fitted concentration of half-maximal effect; nearly all actives have a fitted effect of over 55% in size
#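 Chicken DT40 Tdp1-/- cells stably complemented with human TDP1 were seeded at 400 cells/well in medium containing 20 nM camptothecin, exposed to pin-transferred compounds, and grown at 37 °C for at least 48 hr. Viability was read as ATP luminescence.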
# The depositor's hits bear a star; ? = inconclusive; / = no result given; [ ] = another dose, or the depositor's remark. In the library only some 19% were active in any assay of this set; here they are far more common. Unless noted, calls come from the whole dose curve; as a rule, active = well fitted curve in the direction sought with a large enough effect; inconclusive = small, poorly fitted or top-dose-only effect, or another doubt; inactive = no such curve, though single readings can be large; an effect the other way counts as inactive or inconclusive. Unless noted, % is set by controls: 0 for no effect and ±100 for the full control effect.
SMILES,uPA generation,IL1B secr inh,DT40 TDP1 no CPT,HT1080-NT tox,HT1080 IDH1KD tx,TDP1 cell CPT
Cc1cccc(NC(=S)N2CCC(NC(=O)c3cccc(F)c3)CC2)c1,-3%,-6,-20%,17%,16%,11%
CC/C(C)=N/Nc1cccc([N+](=O)[O-])c1,?,0,5%,?,9.2µM*,-23%
COc1cc2[nH]c(=O)n(CCCC(=O)N(C)Cc3ccccc3)c(=O)c2cc1OC,/,/,-25%,/,/,?
Cn1c(SCc2ccc(C#N)cc2Cl)nc2ccccc21,?,-71*,-10%,7%,-1%,-26%
COc1ccccc1C(=O)Nc1nc2ccccc2s1,?,-1,10µM*,26µM*,21µM*,16µM*
Cn1c(C(C#N)C(=O)c2sc3ccccc3c2Cl)nc2ccccc21 (stereo not given),-4%,-21,16µM*,?,?,?
Oc1ccc(Cc2ccc(Cl)cc2)c(O)c1,-1%,3,?,-28%,-14%,?
CC(O)(CC(=O)CC(=O)c1ccccc1)c1ccccc1 (stereo not given),?,-12,?,-30%,-26%,?
CN(C(=O)COC(=O)c1ccc(S(=O)(=O)N2CCOCC2)cc1)c1ccccc1,-1%,1,-15%,1%,19%,3%
Cc1ccc(C(=O)N2CCC(C(=O)c3ccc(Cl)cc3)CC2)cc1,-3%,-11,12µM*,?,-11%,?
Cc1cccc(-n2c(O)c(C=Nc3cc(O)ccc3C)c3ccccc3c2=O)n1,1%,-13,?,?,?,21µM*
CCSc1nnc(Nc2ccccc2)s1,-9%,-1,-22%,14%,18%,-7%
COc1ccc(OC)c(CN2CCCC(C(=O)N3CCCCC3)C2)c1 (stereo not given),/,11,-28%,2%,8%,-41%
COc1ccccc1NS(=O)(=O)c1cccc(C(=O)NCC(c2ccco2)N2CCCCC2)c1 (stereo not given),-1%,-7,?,1%,-6%,?
CC1(C)Cc2cccc(OCC(=O)NCCOc3ccccc3)c2O1,-2%,8,?,-2%,-2%,?
Cc1c(C(=O)NCCSCc2ccc(Cl)cc2Cl)cccc1[N+](=O)[O-],5%,-58*,?,?,?,?
CN1CCN(C(=O)C2=C[C@@H](c3csc4ccccc34)C[C@@H](OCc3ccc(CO)cc3)O2)CC1,2%,?,18µM*,-6%,-4%,21µM*
COc1ccc(NC(=O)N(C)C[C@H]2Oc3c(NC(=O)c4nc5ccccc5s4)cccc3C(=O)N([C@@H](C)CO)C[C@H]2C)cc1,?,-16,?,-15%,-3%,?
CC1(C(=O)Nc2ccccc2F)CCN1C(=O)Cc1cc(F)ccc1F (stereo not given),/,-18,?,15%,15%,-1%
CC1(C(=O)NCCC#N)CCN1C(=O)CC(c1ccccc1)c1ccccc1 (stereo not given),/,-50*,?,26%,0%,-24%
O=C(Nc1nc2c(s1)CCCC2)c1ccc(Br)s1,/,-93*,29µM*,?,?,16µM*
CCOC(=O)C1(Cc2cccc(Cl)c2)CCCN(C(=O)c2cn[nH]c2)C1 (stereo not given),17%,0,0%,3%,14%,-18%
COc1ccc(Br)cc1CNC(=O)c1ccc2c(c1)nc1n2CCCCC1,/,/,16µM*,/,/,?
COc1cc(=O)n2c(c1C(=O)NCc1ccco1)CCN(Cc1cccc(Cl)c1)CC2,/,/,-26%,/,/,14%[9.04 µM]
N[C@H](C(=O)O)[C@@H](O)c1ccc(O)c(O)c1,/,/,-11%,/,/,?
SMILES,uPA generation,IL1B secr inh,DT40 TDP1 no CPT,HT1080-NT tox,HT1080 IDH1KD tx,TDP1 cell CPT
O=S(=O)(c1ccccc1F)N1CCC(Oc2ccc(-n3cnnn3)cc2)CC1,?,-1,23µM*,?,?,?
CC(C)(C)C1CCC2(CC1)C(C#N)=C(SCC(=O)Nc1ccccc1)NC(=O)C2C#N (stereo not given),-16%,-13,?,15µM*,?,16µM*
Cc1cc2ccccc2n1-c1ccc(C(=O)N2CCC(C(=O)NCc3ccccc3Cl)CC2)s1,/,/,-97%,/,/,16µM*
CNc1nnc(SCC(=O)c2c(N)n(C3CC3)c(=O)[nH]c2=O)s1,2%,-11,?,21%,23%,-8%
CCCc1nc2nc(C)c(NS(=O)(=O)c3ccc(C)c(C)c3)c(=O)n2[nH]1,/,11,9%,7%,-4%,0%
CC(C)c1ccc(C2N=C(N)Nc3nc4ccccc4n32)cc1 (stereo not given),/,/,-26%,/,/,?
CC1CCN(CC(=O)Nc2ccccc2C(=O)c2ccccc2)CC1,-1%,21,15µM*,0%,-2%,21µM*
C[C@@H]1CN([C@H](C)CO)C(=O)CCCn2cc(nn2)CO[C@H]1CN(C)S(=O)(=O)c1cccc(C#N)c1,/,26,-14%,16%,12%,10%
CCCc1nc2ccccc2c(=O)n1CCc1ccccc1,-5%,-4,9.2µM*,-15%,-15%,13µM*
CCOC(=O)Cc1csc(NC(=O)Nc2ccc(C)cc2)n1,0%,?,?,7.3µM*,-10%,-26%
O=C(N/N=C/c1ccc(O)c([N+](=O)[O-])c1)C(O)(c1ccccc1)c1ccccc1,2%,19,2.9µM*,-17%,?,?
COc1ccccc1CN1C[C@@H]2C[C@@H](c3cccc(C)c3)N3CCC[C@@]23C1=O,4%,-21,?,-28%,-1%,-25%
O=C(Nc1cccc(-c2nc3ccccc3[nH]2)c1)c1ccccn1,9%,-17,13µM*,-4%,-13%,18µM*
